# DRD3 agonist: activates the human D3 dopamine receptor; P35462; D3R DiscoveRx beta-arrestin cells, luminescence, 90 min; max activation, %; 410,000 compounds, 0.58% hits; AID 652048; in the data active means max activation above about 30%; further: 0% is about no effect
#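 Cells at 1500/well, incubated overnight, then treated with pinned compounds (dopamine as control) for 90 min at 37 degrees C. DiscoveRx reagent added for 30 - 60 minutes at room temperature; luminescence read.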
# D3 antag: antagonists of human D3 dopamine receptor; D3R cells, DiscoveRx beta-arrestin luminescence, antagonist mode; active compounds read low; max response, negative = inhibition, %; 360,000 compounds, 2.5% hits; AID 652054; in the data active means max response below about -50%; further: on the % scale 0 is the no-effect control and ±100 the full control effect
#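 Cells plated overnight at 1500 cells/well, then exposed to library compounds with dopamine controls for 90 minutes at 37 degrees C. DiscoveRx reagent added for 30–60 minutes at room temperature; luminescence read, quantitative HTS format.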
# D1 agonist: activates the human D1 dopamine receptor. P21728. HEK293 T-REx D1 cells, calcium flux, agonist mode. activation, % at 2 µM. 360,000 compounds, 1% hits. AID 504660; in the data active means activation above about 30%; further: 0% is about no effect
# Target sequence (P21728 whole entry, looked up): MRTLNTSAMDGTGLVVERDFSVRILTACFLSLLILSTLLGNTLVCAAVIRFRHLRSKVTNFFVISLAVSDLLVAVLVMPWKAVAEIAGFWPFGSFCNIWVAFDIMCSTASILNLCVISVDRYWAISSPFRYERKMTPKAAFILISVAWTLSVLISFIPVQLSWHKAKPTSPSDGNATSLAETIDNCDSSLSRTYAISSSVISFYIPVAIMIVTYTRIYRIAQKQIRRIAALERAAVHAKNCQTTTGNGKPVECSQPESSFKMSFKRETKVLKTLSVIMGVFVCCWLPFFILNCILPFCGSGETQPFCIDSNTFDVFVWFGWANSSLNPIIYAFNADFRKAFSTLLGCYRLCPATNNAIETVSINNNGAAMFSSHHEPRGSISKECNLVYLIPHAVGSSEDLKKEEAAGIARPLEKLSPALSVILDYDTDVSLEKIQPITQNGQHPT
#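 Tetracycline-induced HEK293 TREx D1 cells, force-coupled to calcium signalling, were dye-loaded with a no-wash calcium kit. Compound was pin-added after a 10 s baseline. Fluorescence was read kinetically at 1 cycle/s for 180 s, with calcium rises flagged as agonism.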
# D1 antagonist: human D1 dopamine receptor antagonism; P21728; HEK293 TREx D1 cells, calcium flux, dopamine EC80; active compounds read low; activity change, negative = inhibition, % at 10 µM; 360,000 compounds, 3.2% hits; AID 504652; in the data active means activity change below about -30%; further: on the % scale 0 is the no-effect control and ±100 the full control effect
#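 Cells carrying a force-coupled, tetracycline-inducible human D1 receptor report calcium flux. Each well gets a 10 s baseline, compound with 180 s monitoring, then an EC80 dopamine stimulus with a second 180 s kinetic read.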
# D1 PAM: enhances dopamine response at the human D1 receptor; P21728; HEK293 TREx D1 cells, calcium flux, dopamine EC20 potentiation; potentiation, % at 10 µM; 360,000 compounds, 0.036% hits; in the data active means potentiation above about 30%; further: 0% is about no effect
# * = called active by the depositor; ? = inconclusive; / = no result given. Compounds with a hit are over-represented: about 6% of the library has one in this group of screens.
SMILES,DRD3 agonist,D3 antag,D1 agonist,D1 antagonist,D1 PAM
CCOC(=O)C1CCCN(CCC(=O)Nc2cc(C)cc(C)c2)C1 (configuration not stated),-16,-24,1,-3,-2
COc1cccc(CNC(=O)c2ccc3c(c2)N(C)C(=O)C2CCCCN32)c1 (configuration not stated),-16,/,0,18,-1
O=C1CC(c2ccsc2)Sc2ccccc2N1 (configuration not stated),6,-12,5,-32*,1
CCOC(=O)/C=C/[C@H]1Cc2ccccc2CO1,-11,1,0,53,-2
Cc1cc(=O)n(Cc2ccc(F)cc2Cl)c2c1c(C)nn2C,26,/,6,-11,-4
CC1(C)CC(=O)c2cc(-c3nc(-c4ccc(F)cc4)cs3)c(=O)[nH]c2C1,-2,/,1,-2,1
Cc1ccc(C)c(N2CCN(C(=O)CN3CCSc4ccc(S(=O)(=O)N(C)C)cc43)CC2)c1,-12,/,2,5,6
CCN(CC)S(=O)(=O)c1cc(NC(=O)CSc2nnc(N)s2)ccc1C,0,-19,0,5,1
O=C(Nc1ccccc1)Nc1ccc(Cl)c(S(=O)(=O)N2CCOCC2)c1,-11,-51*,28,-11,-9
Cc1cc(C)c(NC(=O)OCCN2CCOCC2)c(C)c1,-7,-60*,1,2,-2
COc1cc(OC)cc(C(=O)Nc2ccc3nc(N4CCC(C)CC4)cc(C)c3c2)c1,-3,/,4,1,1
CCN(CC)S(=O)(=O)c1cc(OC)ccc1N=Nc1ccc(O)c2ncccc12,-7,-108*,2,-1,2
COC(=O)c1c(-c2ccc(SC)cc2)sc2ccc(OC)cc12,38*,16,/,/,/
CCc1nnc(NS(=O)(=O)c2ccc(NCc3cc(Cl)cc(Cl)c3O)cc2)s1,-10,-29,33*,6,0
CC(C)OCCCNC(=O)CN1C(=O)c2ccccc2Sc2ncccc21,-12,/,1,2,-3
CCOc1ccc2nc(N3CCCC(C(=O)NCCc4ccc(OC)cc4OC)C3)sc2c1 (configuration not stated),8,/,2,-12,-5
O=c1c([N+](=O)[O-])c(NCCN2CCCCCC2)c2ccccc2n1-c1ccccc1,-16,-98*,0,13,0
COc1cc(CNCCc2c[nH]c3ccccc23)ccc1OCc1ccccc1F,-18,-56*,28,25,-9
O=C(NCc1ccc2c(c1)OCO2)c1ccc2c(c1)S(=O)(=O)c1ccccc1C2=O,-2,-13,/,/,/
Cc1noc(C)c1COc1ccccc1C(=O)NCCc1ccc(Cl)cc1,7,10,5,0,-3
CCC(=O)NC(c1ccc(C)s1)c1cc(Cl)c2cccnc2c1O (configuration not stated),/,/,10,-58*,-7
Cn1cc(S(=O)(=O)N2CCCC2)cc1C(=O)Nc1ccc(C(F)(F)F)cc1,-5,/,33*,0,-2
Cn1cc(CNC(=O)c2cc(-c3ccccc3)nc3ccc(Br)cc23)cn1,5,53,2,-34*,-1
CCCCCCCCNCCS(=O)(=O)NCCCCCCCC,-2,-7,/,/,/
CCOC(=O)c1ccc(NC(=O)c2c(N)n(C)c(=O)n(C)c2=O)cc1,24,23,/,/,/
SMILES,DRD3 agonist,D3 antag,D1 agonist,D1 antagonist,D1 PAM
O=C1NC[C@H](c2ccccc2)OC(=O)[C@@H](Cc2ccc(F)cc2)CC/C=C/C[C@@H]1CC(=O)N(CCO)Cc1ccccc1,-27,-70*,/,/,/
Cc1cccc(CNC(=O)c2oc3c(c2C)-c2nn(Cc4ccccc4Cl)cc2CC3)c1,-20,/,1,0,0
Cc1ccc2c(c1)N(Cc1ccncc1)C(=O)C(C)O2 (configuration not stated),2,7,2,-34*,-10
C=C(CC[C@@H](O)C(C)(C)O)[C@H]1CC[C@]2(C)[C@@H]1CCC1[C@@]3(C)CCC(=O)C(C)(C)C3CC[C@]12C (some centres not stated),43*,19,/,/,/
Cc1ccc(Nc2nc(N)nc(CCl)n2)cc1,3,-8,2,3,-10
CC(=O)Nc1ccc(S(=O)(=O)N[C@H](C(=O)O)C(C)C)cc1,0,13,2,-7,-1
O=C1C2C3C=CC(C3)C2C(=O)N1Nc1ccc([N+](=O)[O-])cc1[N+](=O)[O-] (configuration not stated),-17,?,0,-10,-8
COC(=O)/C(=C\c1ccc([N+](=O)[O-])o1)NC(=O)c1ccccc1,2,-18,0,-20,5
Cc1ccc(NC(=O)Cn2c(=O)n(Cc3ccccc3)c(=O)c3c(C)c(C(=O)N(C)C)sc32)c(C)c1,3,/,2,-4,2
CN(C)CCCCOc1ccccc1F,-15,-28,2,/,-7
COc1ccc(CP(=O)(c2ccccc2)c2ccccc2)cc1,-8,0,-3,4,-3
CCOCCCNCc1cccc(OC)c1,-6,10,3,-24,3
Cc1ccc(C(=O)Nc2ccc(Cc3ccncc3)cc2)cc1[N+](=O)[O-],-6,32,10,-35*,-6
Cn1cnc([N+](=O)[O-])c1S(=O)(=O)Oc1cccc2ccccc12,-35,-97*,/,/,/
Cc1cc(C)cc(NC(=O)CSc2oc(-c3cccs3)nc2S(=O)(=O)c2ccccc2)c1,13,/,13,-21,0
O=C(CNC(=O)c1cccs1)NCCN1CCN(c2ccccc2F)CC1,-11,-52*,1,-19,-8
O=C(Nc1nnc(-c2ccc(Cl)cc2)o1)c1nc2ccccc2s1,-9,-74*,-1,7,0
CCCCn1cc(S(=O)(=O)c2ccc(C)cc2)c(=O)c2cc(F)c(N3CCCCC3)cc21,9,/,71*,12,1
CCCCCCCCSC1=CC(=O)C(OC)=C(OC)C1=O,-13,-106*,/,/,/
COC(=O)C1CCN(CC(=O)N(C)c2c(N)n(Cc3ccccc3)c(=O)[nH]c2=O)CC1,-4,-14,0,-36*,-5

# Screens from PubChem BioAssay.
